These results are taken from ChEMBL document CHEMBL4513142, “CO-ADD screening of Indiana University - Purdue University Indianapolis (USA) compounds”.

One test concerns Klebsiella pneumoniae. The note with it: Concentration 32 ug.mL-1, ASSAY_TEST Inhibition of Bacterial Growth, detection method Absorption (OD600), MEDIA CAMHB, plate type 384well, NBS, CORNING #3640, time 18 hr.
For a further test, the system named is Cryptococcus neoformans. The note with it: Concentration 32 ug.mL-1, ASSAY_TEST Inhibition of Fungal Growth, detection method Resazurin, Absorption (OD600-OD570), plate type 384well, NBS, CORNING #3640. For orientation: Resazurin is reduced to fluorescent resorufin, in cell work by metabolically active cells.
A further test deals with Candida albicans. The following applies: 32 ug/mL.

The structures appear in SMILES notation. Several values for one entry are separate records, joined by “and”; a condition that tells them apart may be missing. Equal entries are not always repeated. Entries with a potency or affinity are not part of this list.

With `Cc1ccc(C(=O)NC(Cc2ccccc2C#N)C(=O)O)cc1` (centres undefined), the Inhibition – broadly, the change of the read-out against control, counted positive when it falls – with Klebsiella pneumoniae (32 ug/mL) is 10.82% and 9.51%; with Cryptococcus neoformans (32 ug/mL), -6.48% and -6.82%.
Consider `O=C(NC(Cc1ccc(Cl)nc1)C(=O)O)c1ccccc1` (centres undefined), for which the Inhibition was 9.49% and 7.67% in the test with Klebsiella pneumoniae (32 ug/mL); 3.67% and 3.1% with Candida albicans; -7.31% and -8.02% with Cryptococcus neoformans (32 ug/mL).
For `[C-]#[N+]c1ccc(C(=O)NC(Cc2ccc(F)cc2)C(=O)NCCC)cc1` (centres undefined), the Inhibition is 14.12% in the test on Klebsiella pneumoniae, 5.24% with Candida albicans and -1.72% in the test with Cryptococcus neoformans.
In the case of `O=C(NC(CCCc1ccccc1)C(=O)O)c1cccc2ccccc12` (centres undefined), the Inhibition with Klebsiella pneumoniae (32 ug/mL) was 4.24% and 7.53%; in the test with Candida albicans it was 4.21% and 5.17%; in the test with Cryptococcus neoformans (32 ug/mL) it was -11.3% and -10.65%.
As for `[C-]#[N+]c1ccc(C(=O)NC(CC)C(=O)NCCC)cc1` (centres undefined), the Inhibition is 12.56% in the test with Klebsiella pneumoniae, -0.99% in the test on Candida albicans and -4.7% in the test on Cryptococcus neoformans.
For the compound `CC(C)C[C@H](NC(=O)c1cccnc1)C(N)=O`, the Inhibition was 3.3% and -1.43% with Klebsiella pneumoniae (32 ug/mL); -4.01% and -5.8% in the test with Cryptococcus neoformans (32 ug/mL).
Regarding `O=C(Cc1cccc(Br)c1)N[C@@H](Cc1ccccc1)C(=O)O`, the Inhibition with Klebsiella pneumoniae (32 ug/mL) was 7.39% and -2.64%; in the test with Cryptococcus neoformans (32 ug/mL) it was -5.52% and -8.87%.
Turning to `Cc1ccc(C(=O)NC(Cc2cc(F)c(F)cc2F)C(=O)O)cc1` (centres undefined), the Inhibition with Klebsiella pneumoniae (32 ug/mL) was 7.96% and 13.51%; with Candida albicans, 4.99% and 4.52%; with Cryptococcus neoformans (32 ug/mL), -10.86% and -7.35%.
As for `Cc1ccc(C(=O)NC(Cc2ccc(F)cc2)C(=O)O)cc1` (centres undefined), the Inhibition in the test with Klebsiella pneumoniae (32 ug/mL) is -11.12% and 7.59%; in the test on Cryptococcus neoformans (32 ug/mL), -14.35% and -11.02%.
Take `[C-]#[N+]c1ccc(C(=O)NC(Cc2ccccc2F)C(=O)NCCC)cc1` (centres undefined): the figures for the Inhibition in the test on Klebsiella pneumoniae, in the test on Candida albicans and with Cryptococcus neoformans were 8.88%, 1.53% and -7.85%, respectively.
Consider `NC(Cc1ccc(F)c(F)c1)C(=O)O.O=C(O)C(F)(F)F` (centres undefined), for which the Inhibition in the test with Klebsiella pneumoniae (32 ug/mL) was 7.21% and 5.15%; in the test with Candida albicans, 1.67% and -0.02%; in the test with Cryptococcus neoformans (32 ug/mL), -13.22% and -14.09%.
